In PubChem BioAssay (Tox21):
Records with an inconclusive call do not appear. Calls of active or inactive are those of the source. The call rests on the fitted dose curve; in most records, active means well fitted curve in the direction sought with a large enough effect in the repeat runs; inconclusive means weak or mixed curves; inactive means no such curve, though single readings can be large; an effect the other way counts as inactive or inconclusive.

Tests used:
[1] = A CellTox Green Cytotoxicity Assay to monitor cytotoxicity in HepG2 cells - 24 hour (AID 1224878); further: nearly all actives have a fitted effect of over 45% in size
How it was run: (§1)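 HepG2 cells were seeded together with the CellTox Green dye at 600 cells/well, left 5 h at 37 C/5% CO2, then given compounds in DMSO. Fluorescence from dye bound to dead-cell DNA was read repeatedly over 40 h of treatment at 37 C.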

[2] = A CellTox Green Cytotoxicity Assay to monitor cytotoxicity in HepG2 cells - 40 hour (AID 1224879); further: nearly all actives have a fitted effect of over 40% in size
How it was run: as §1

[3] = qHTS RealTime-Glo MT Cell Viability Assay in HEK293 cells - 0 hour (AID 1224880); further: top concentration of the series differs between compounds; nearly all actives have a fitted effect of over 45% in size
How it was run: (§2)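 HEK293 cells mixed with RealTime-Glo reagents (NanoLuc plus cell-permeant prosubstrate) at 600 cells/well, preincubated 5 h at 37 C/5% CO2, then given 23 nL compound in DMSO. Nonlytic luminescence from viable cells was read at 0, 8, 16, 24, 32 and 40 h.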

[4] = A CellTox Green Cytotoxicity Assay to monitor cytotoxicity in HEK293 cells - 32 hour (AID 1224881); further: nearly all actives have a fitted effect of over 40% in size
How it was run: (§3)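 HEK293 cells premixed with CellTox Green dye were seeded at 600 cells/well and left 5 h at 37 C/5% CO2 before pin transfer of 23 nL compound in DMSO. Fluorescence from dye bound to dead-cell DNA was read during 40 h treatment.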

[5] = A CellTox Green Cytotoxicity Assay to monitor cytotoxicity in HepG2 cells - 0 hour (AID 1224882); further: nearly all actives have a fitted effect of over 35% in size
How it was run: as §1

[6] = A CellTox Green Cytotoxicity Assay to monitor cytotoxicity in HepG2 cells - 32 hour (AID 1224883); further: nearly all actives have a fitted effect of over 50% in size
How it was run: as §1

[7] = A CellTox Green Cytotoxicity Assay to monitor cytotoxicity in HEK293 cells - 8 hour (AID 1224884); further: nearly all actives have a fitted effect of over 35% in size
How it was run: as §3

[8] = qHTS RealTime-Glo MT Cell Viability Assay in HepG2 cells - 16 hour (AID 1224885); further: nearly all actives have a fitted effect of over 50% in size
How it was run: (§4)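 Tox21 10K library screened in qHTS format on HepG2 cells carrying RealTime-Glo reagents. Compounds were added after a 5 h preincubation, and the luminescent signal from continuous culture was measured repeatedly during 40 h treatment.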

[9] = qHTS RealTime-Glo MT Cell Viability Assay in HEK293 cells - 24 hour (AID 1224886); further: top concentration of the series differs between compounds; nearly all actives have a fitted effect of over 50% in size
How it was run: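 Luminescence generated by NanoLuc from substrate produced by living HEK293 cells served as the viability signal. Each value reflects the reading at its stated time point during continuous 40 h compound exposure at 37 C.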

[10] = qHTS RealTime-Glo MT Cell Viability Assay in HEK293 cells - 8 hour (AID 1224887); further: top concentration of the series differs between compounds; nearly all actives have a fitted effect of over 50% in size
How it was run: as §2

[11] = A CellTox Green Cytotoxicity Assay to monitor cytotoxicity in HEK293 cells - 16 hour (AID 1224888); further: nearly all actives have a fitted effect of over 35% in size
How it was run: as §3

[12] = qHTS RealTime-Glo MT Cell Viability Assay in HepG2 cells - 0 hour (AID 1224889); further: nearly all actives have a fitted effect of over 50% in size
How it was run: as §4

[13] = A CellTox Green Cytotoxicity Assay to monitor cytotoxicity in HepG2 cells - 8 hour (AID 1224890); further: nearly all actives have a fitted effect of over 45% in size
How it was run: as §1

[14] = qHTS assay to identify small molecule antagonists of the estrogen receptor alpha (ER-alpha) signaling pathway using the BG1 cell line in the presence of 0.1 nM 17-beta-estradiol - cell viability counter screen (AID 1259241); further: nearly all actives have a fitted effect of over 40% in size
How it was run: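 Viability in VM7Luc4E2 cells after 22 hr compound exposure under 0.1 nM 17beta-estradiol stimulation, by CellTiter-Fluor.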

[15] = qHTS assay to identify small molecule antagonists of the androgen receptor (AR) signaling pathway using the MDA cell line in the presence of 0.5 nM R1881 - cell viability counter screen (AID 1259242); further: nearly all actives have a fitted effect of over 45% in size
How it was run: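 MDA-kb2 cells (human breast carcinoma, stably carrying MMTV-luciferase reporter) were exposed to compounds with 0.5 nM R1881 (final) for 16 hr at 37C, 0% CO2; viability then read as live-cell protease fluorescence (CellTiter-Fluor, 30 min) in the same wells.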

[16] = qHTS assay to identify small molecule HDAC inhibitors (AID 1259364)
How it was run: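 Wild-type HCT-116 cells were plated overnight, exposed to compounds for 2 h at 37 °C, then given HDAC-Glo class I/II luminogenic reagent for 30 min at room temperature before luminescence was read.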

[17] = target: Androgen receptor (Homo sapiens) (UniProt P10275); test: qHTS assay to identify small molecule antagonists of the androgen receptor (AR) signaling pathway using the MDA cell line in the presence of 0.5 nM R1881 (AID 1259243); further: nearly all actives have a fitted effect of over 50% in size
How it was run: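 MDA-kb2 human breast carcinoma cells carrying an MMTV-luciferase reporter (AR- and GR-responsive) were plated, rested 5 hr at 37C, dosed with compounds, then stimulated with 0.5 nM R1881 (final) for 16 hr; luminescence was read after ONE-Glo.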

[18] = qHTS assay to identify small molecule HDAC inhibitors - cell viability counter screen (AID 1259365)
How it was run: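 Cytotoxicity was gauged in wild-type HCT-116 cells after a brief 2hr treatment with DMSO-dissolved compounds at 37C and 5% CO2, using CellTiter-Glo luminescence developed for 30min at room temperature.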

[19] = target: Estrogen receptor (Homo sapiens) (UniProt P03372); test: qHTS assay to identify small molecule antagonists of the estrogen receptor alpha (ER-alpha) signaling pathway using the BG1 cell line in the presence of 0.1 nM 17-beta-estradiol (AID 1259244); further: nearly all actives have a fitted effect of over 50% in size
How it was run: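 VM7Luc4E2 cells (endogenous full-length ER-alpha, stable 4xERE-luciferase) were grown 5 days in phenol red-free medium with charcoal-stripped FBS, then exposed 22 h at 37C to compounds plus 0.1 nM (final) 17beta-estradiol; ONE-Glo luminescence read-out.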

Measured: Potency

Estrogen receptor (Homo sapiens), sequence (P03372 whole entry, looked up): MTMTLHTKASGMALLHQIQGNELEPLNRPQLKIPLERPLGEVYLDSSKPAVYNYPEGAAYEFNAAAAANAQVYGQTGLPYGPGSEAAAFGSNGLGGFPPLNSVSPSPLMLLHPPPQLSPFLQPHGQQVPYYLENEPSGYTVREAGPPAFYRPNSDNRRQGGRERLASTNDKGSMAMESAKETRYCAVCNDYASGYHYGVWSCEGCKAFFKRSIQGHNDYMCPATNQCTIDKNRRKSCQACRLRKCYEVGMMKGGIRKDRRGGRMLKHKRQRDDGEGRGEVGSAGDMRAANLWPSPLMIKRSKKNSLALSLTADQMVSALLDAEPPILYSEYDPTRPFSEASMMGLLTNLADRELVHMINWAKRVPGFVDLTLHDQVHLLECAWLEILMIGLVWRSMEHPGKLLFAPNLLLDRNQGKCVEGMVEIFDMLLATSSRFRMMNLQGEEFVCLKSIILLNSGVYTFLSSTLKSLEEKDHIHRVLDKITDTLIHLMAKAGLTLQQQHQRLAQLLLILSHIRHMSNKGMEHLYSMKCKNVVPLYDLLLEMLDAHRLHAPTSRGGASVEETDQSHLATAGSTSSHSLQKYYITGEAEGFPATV
Androgen receptor (Homo sapiens), sequence (P10275 whole entry, looked up): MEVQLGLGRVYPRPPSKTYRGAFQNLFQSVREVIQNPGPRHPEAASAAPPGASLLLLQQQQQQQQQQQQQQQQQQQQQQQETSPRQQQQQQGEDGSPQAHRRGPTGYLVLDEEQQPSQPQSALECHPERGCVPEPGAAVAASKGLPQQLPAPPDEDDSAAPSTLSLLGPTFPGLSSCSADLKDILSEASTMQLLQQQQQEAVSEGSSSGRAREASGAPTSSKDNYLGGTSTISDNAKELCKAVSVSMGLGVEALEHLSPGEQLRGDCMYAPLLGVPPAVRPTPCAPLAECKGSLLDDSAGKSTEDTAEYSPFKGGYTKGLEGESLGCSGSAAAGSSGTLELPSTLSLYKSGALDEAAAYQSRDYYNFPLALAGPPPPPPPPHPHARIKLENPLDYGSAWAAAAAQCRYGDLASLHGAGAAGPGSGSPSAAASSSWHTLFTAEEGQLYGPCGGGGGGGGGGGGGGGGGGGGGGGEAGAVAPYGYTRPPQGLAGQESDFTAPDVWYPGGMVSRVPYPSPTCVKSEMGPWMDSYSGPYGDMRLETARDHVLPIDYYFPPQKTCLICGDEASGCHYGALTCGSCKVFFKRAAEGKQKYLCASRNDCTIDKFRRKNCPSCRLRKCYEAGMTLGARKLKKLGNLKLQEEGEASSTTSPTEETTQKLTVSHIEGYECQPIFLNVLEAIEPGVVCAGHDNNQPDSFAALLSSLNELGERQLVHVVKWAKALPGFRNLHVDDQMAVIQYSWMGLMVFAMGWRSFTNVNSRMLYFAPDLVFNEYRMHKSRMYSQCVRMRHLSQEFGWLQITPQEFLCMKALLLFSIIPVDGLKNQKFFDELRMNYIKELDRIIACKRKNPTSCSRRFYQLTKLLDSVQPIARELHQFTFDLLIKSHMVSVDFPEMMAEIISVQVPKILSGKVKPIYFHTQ

O=Cc1ccccc1S(=O)(=O)O
inactive: [1] | [2] | [3] | [4] | [5] | [6] | [7] | [8] | [9] | [10] | [11] | [12] | [13] | [14] | [15] | [16]

CC(=O)c1ccc(O)c(C(N)=O)c1
inactive: [1] | [2] | [3] | [4] | [5] | [6] | [7] | [8] | [9] | [10] | [11] | [12] | [13] | [14] | [17] | [16] | [18]

CC(=O)OC1CCC(C(C)(C)C)CC1 (stereo unspecified)
inactive: [1] | [2] | [3] | [4] | [5] | [6] | [7] | [8] | [9] | [10] | [11] | [12] | [13] | [14] | [17] | [19] | [16]

C=CC(=O)CC
inactive: [1] | [2] | [3] | [4] | [5] | [6] | [7] | [8] | [9] | [10] | [11] | [12] | [13] | [14] | [15] | [16] | [18]

CCCCCCCCCCCCCCCC/C=C/C1CC(=O)OC1=O (stereo unspecified)
inactive: [1] | [2] | [3] | [4] | [5] | [6] | [7] | [8] | [9] | [10] | [11] | [12] | [13] | [14] | [15] | [16] | [18]

CCCCCC(=O)CC
inactive: [1] | [2] | [3] | [4] | [5] | [6] | [7] | [8] | [9] | [10] | [11] | [12] | [13] | [14] | [15] | [16] | [18]

CCCCC(O)/C=C(C)/C=C/C=C/C(=O)N1CCCC1=O (stereo unspecified)
inactive: [1] | [2] | [3] | [4] | [5] | [6] | [7] | [8] | [9] | [10] | [11] | [12] | [13] | [14] | [15] | [16]

Cc1ccc(OC(=O)CC(C)C)cc1
inactive: [1] | [2] | [3] | [4] | [5] | [6] | [7] | [8] | [9] | [10] | [11] | [12] | [13] | [14] | [19] | [16] | [18]

CCCCCCC(O)CO (stereo unspecified)
inactive: [1] | [2] | [3] | [4] | [5] | [6] | [7] | [8] | [9] | [10] | [11] | [12] | [13] | [14] | [16] | [18]

Cc1ccc(Br)cc1
inactive: [1] | [2] | [3] | [4] | [5] | [6] | [7] | [8] | [9] | [10] | [11] | [12] | [13] | [14] | [15] | [18]

CCCCCCCCCCCCCC(=O)OCC
inactive: [1] | [2] | [3] | [4] | [5] | [6] | [7] | [8] | [9] | [10] | [11] | [12] | [13] | [14] | [15] | [16] | [18]

O=C(O)COc1ccc2ccccc2c1
inactive: [1] | [2] | [3] | [4] | [5] | [6] | [7] | [8] | [9] | [10] | [11] | [12] | [13] | [14] | [16] | [18]

Cc1cc(=O)oc2cc(O[C@@H]3SC[C@@H](O)[C@H](O)[C@H]3O)ccc12
inactive: [1] | [2] | [3] | [4] | [5] | [6] | [7] | [8] | [9] | [10] | [11] | [12] | [13] | [14] | [17] | [19] | [16] | [18]

Cc1ccccc1OCC(=O)O
inactive: [1] | [2] | [3] | [4] | [5] | [6] | [7] | [8] | [9] | [10] | [11] | [12] | [13] | [14] | [19] | [16] | [18]

C=COCCCCO
inactive: [1] | [2] | [3] | [4] | [5] | [6] | [7] | [8] | [9] | [10] | [11] | [12] | [13] | [14] | [19] | [16] | [18]

C=CC(=O)OCCOCCOCC
inactive: [1] | [2] | [3] | [4] | [5] | [6] | [7] | [8] | [9] | [10] | [11] | [12] | [13] | [14] | [15] | [16] | [18]

CC[N+](C)(CC)CC
inactive: [1] | [2] | [3] | [4] | [5] | [6] | [7] | [8] | [9] | [10] | [11] | [12] | [13] | [14] | [15] | [16] | [18]

BrCCOc1ccccc1
inactive: [1] | [2] | [3] | [4] | [5] | [6] | [7] | [8] | [9] | [10] | [11] | [12] | [13] | [14] | [15] | [18]
